This note sets out measurements from ChEMBL document CHEMBL4513149, “CO-ADD screening of MMV (CH) - MMV compounds” (2021).

One test has as its system Klebsiella pneumoniae. Conditions: Concentration 20 uM; ASSAY_TEST Inhibition of Bacterial Growth; detection method Absorption (OD600); MEDIA CAMHB; plate type 384well; NBS; CORNING #3640; time 18 hr.
A further test concerns Candida albicans. Conditions: 20 µM.
For a further test, the system named is Cryptococcus neoformans. Conditions: Concentration 20 uM; ASSAY_TEST Inhibition of Fungal Growth; detection method Resazurin; Absorption (OD600-OD570); plate type 384well; NBS; CORNING #3640.

SMILES strings stand for the structures. Entries with a potency or affinity are not part of this list.

On to `Cc1cc(C2=NOC(c3cc(Cl)c(F)c(Cl)c3)(C(F)(F)F)C2)ccc1C(=O)NCc1ccc2c(c1)C(C)(C)OB2O` (stereo not given), for which the Inhibition is 14.68% with Klebsiella pneumoniae, 4.25% in the test with Candida albicans and -8.68% with Cryptococcus neoformans.

With `CO[C@@H]1CN(c2ccc(C#CC3(O)CN4CCC3CC4)c(Cc3ccccc3)n2)C[C@H]1O` (stereo not given in full), the results for the Inhibition in the test on Klebsiella pneumoniae, with Candida albicans and in the test on Cryptococcus neoformans were 0.81%, 1.57% and 0.17%, respectively.

Take `CC1(C)OB(O)c2ccc(C3=NOC(c4cc(Cl)c(F)c(Cl)c4)(C(F)(F)F)C3)cc21` (stereo not given): the Inhibition with Klebsiella pneumoniae was 23.09%; in the test on Candida albicans, 3.03%; with Cryptococcus neoformans, -7.16%.

Regarding `Cc1cccc(C(=O)Nc2ccnc(N(C)C3CCN(CC(C)C)CC3)c2)c1`, the Inhibition with Klebsiella pneumoniae is 8.58%; in the test with Candida albicans it was 4.57%; in the test with Cryptococcus neoformans, -6.76%.

With `Nc1c2c(nc3sc4c(c13)CCCC4)CCCC2`, the Inhibition in the test with Klebsiella pneumoniae is 3.88%; in the test on Candida albicans it was 0.42%; in the test with Cryptococcus neoformans, -9.94%.

As for `Cc1nn(Cc2ccccc2)c(Cl)c1C(=O)NC1CCCCCC1`, the Inhibition in the test with Klebsiella pneumoniae was 0.72%; in the test on Candida albicans, 5.99%; with Cryptococcus neoformans, -4.17%.

Turning to `CO[C@@H](C(=O)N1Cc2[nH]nc(NC(=O)c3ccc(N4CCN(C)CC4)cc3)c2C1)c1ccccc1` [DANUSERTIB], the results for the Inhibition in the test with Klebsiella pneumoniae, with Candida albicans and in the test with Cryptococcus neoformans were 10.18%, 3.17% and -4%, respectively.

On to `CNCCC(Oc1ccc(C(F)(F)F)cc1)c1ccccc1` (stereo not given) [FLUOXETINE], for which the Inhibition in the test with Klebsiella pneumoniae was determined as 7.93%; in the test on Candida albicans, 1.88%; in the test on Cryptococcus neoformans, 2.51%.

In the case of `Cc1nn(C)c(C)c1NS(=O)(=O)c1c(Cl)cc(-c2ccnc(N3CCNCC3)c2)cc1Cl`, the Inhibition in the test on Klebsiella pneumoniae was 16.22%; with Candida albicans, 6.45%; in the test on Cryptococcus neoformans it was -5.82%.

For `CC(=O)Oc1ccccc1C(=O)Nc1ncc([N+](=O)[O-])s1` [NITAZOXANIDE], the Inhibition in the test with Klebsiella pneumoniae came to 13.55%; with Candida albicans, 26.7%; with Cryptococcus neoformans it was 17.15%.

In general, Inhibition refers to the change of the read-out against control, counted positive when it falls.
